Source: the supplement of paper PMC3334620
Whole data set: some 33,000 sequences, median “E-score (-0.5 to 0.5)” near -0.054, cut for the highest 2% near 0.39. The sample as a whole holds a higher share of the highest values than the screen did.

biological target: Ylr278c (UniProt Q05854); experiment: PBM E-score (8-mer binding enrichment) (E-score (-0.5 to 0.5)); higher = stronger / more preferred TF binding; conditions: protein concentration: 200 nM; construct: GST-DNA-binding domain
Procedure: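 Universal 'all 10-mer' protein binding microarrays (Agilent AMADID 015681) probed with GST-tagged S. cerevisiae TFs (full-length or DBD) made by in vitro transcription/translation (PURExpress), about 100-200 nM. Bound TF was detected with fluorescent anti-GST. Each ungapped 8-mer (which stands for itself and its reverse complement) is scored by the PBM enrichment score (E-score), a modified Wilcoxon-Mann-Whitney statistic from -0.5 to +0.5, computed with the Universal PBM Analysis Suite. Scale: above 0.35 generally sequence-specific binding.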

Chain of UniProt Q05854 (Q05854 whole entry, the tested form may be a part): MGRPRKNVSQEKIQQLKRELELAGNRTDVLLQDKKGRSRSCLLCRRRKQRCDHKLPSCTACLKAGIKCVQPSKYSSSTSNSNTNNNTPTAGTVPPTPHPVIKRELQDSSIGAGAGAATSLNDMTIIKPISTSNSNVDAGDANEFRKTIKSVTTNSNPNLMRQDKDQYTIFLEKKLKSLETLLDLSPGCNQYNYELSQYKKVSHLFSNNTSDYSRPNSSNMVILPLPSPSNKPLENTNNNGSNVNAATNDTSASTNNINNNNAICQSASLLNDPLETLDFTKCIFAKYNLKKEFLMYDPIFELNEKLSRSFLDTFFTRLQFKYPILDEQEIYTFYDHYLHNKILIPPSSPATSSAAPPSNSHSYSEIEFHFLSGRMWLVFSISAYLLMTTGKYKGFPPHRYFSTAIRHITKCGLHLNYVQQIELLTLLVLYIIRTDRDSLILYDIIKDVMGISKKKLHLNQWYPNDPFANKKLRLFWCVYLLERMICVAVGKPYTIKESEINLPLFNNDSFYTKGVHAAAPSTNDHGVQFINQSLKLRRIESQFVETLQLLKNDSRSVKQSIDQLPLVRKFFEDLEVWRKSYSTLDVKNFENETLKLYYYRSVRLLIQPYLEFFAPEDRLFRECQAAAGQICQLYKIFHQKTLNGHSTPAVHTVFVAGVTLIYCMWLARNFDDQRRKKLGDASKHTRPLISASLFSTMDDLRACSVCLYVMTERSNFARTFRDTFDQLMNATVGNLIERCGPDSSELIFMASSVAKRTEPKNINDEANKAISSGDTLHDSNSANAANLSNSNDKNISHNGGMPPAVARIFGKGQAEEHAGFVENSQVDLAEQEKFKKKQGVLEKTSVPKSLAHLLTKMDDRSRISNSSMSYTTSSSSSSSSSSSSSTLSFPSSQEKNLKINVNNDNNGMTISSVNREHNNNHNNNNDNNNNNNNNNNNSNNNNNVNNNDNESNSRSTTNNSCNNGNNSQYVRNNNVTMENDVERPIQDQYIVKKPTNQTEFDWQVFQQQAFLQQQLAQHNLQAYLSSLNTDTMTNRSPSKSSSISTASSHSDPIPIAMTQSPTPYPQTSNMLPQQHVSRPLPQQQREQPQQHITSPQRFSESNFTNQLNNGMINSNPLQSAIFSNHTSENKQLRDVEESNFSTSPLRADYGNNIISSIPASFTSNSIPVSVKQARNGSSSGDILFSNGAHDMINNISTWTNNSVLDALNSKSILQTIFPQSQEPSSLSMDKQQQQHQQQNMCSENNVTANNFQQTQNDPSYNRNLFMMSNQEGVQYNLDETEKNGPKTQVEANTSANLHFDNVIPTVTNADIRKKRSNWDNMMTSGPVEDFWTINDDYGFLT

Question: For ACGCTCCC, which “PBM E-score” value is on record?
Answer: 0.0269

Question: CCGGACAG was tested. Which “PBM E-score” value did it give?
Answer: 0.357

Question: How did the “PBM E-score” value turn out when CTCAGAAA was run?
Answer: -0.257

Question: CAGCGGAG was tested. Which “PBM E-score” value did it give?
Answer: 0.408

Question: Which “PBM E-score” value does the source give for ACCGGGGG here?
Answer: 0.293

Question: With ATCGGATA as the sequence, how does the “PBM E-score” value read?
Answer: 0.393

Question: With TCCAGAGA as the sequence, how does the “PBM E-score” value read?
Answer: -0.212

Question: For TCCGCCGA, which “PBM E-score” value is on record?
Answer: 0.437

Question: Which “PBM E-score” value does the source give for GGCCTTAA here?
Answer: -0.0388

Question: How did the “PBM E-score” value turn out when GTCAACAA was run?
Answer: -0.23

Question: How did the “PBM E-score” value turn out when AATCCGTA was run?
Answer: 0.195

Question: With ATCCGCCA as the sequence, how does the “PBM E-score” value read?
Answer: 0.196

Question: Which “PBM E-score” value does the source give for CTCCGCGA here?
Answer: 0.403

Question: GCGCGGGA was tested. Which “PBM E-score” value did it give?
Answer: 0.248

Question: How did the “PBM E-score” value turn out when CGGTCAGA was run?
Answer: 0.0192

Question: With AAGTCCTA as the sequence, how does the “PBM E-score” value read?
Answer: 0.0365

Question: How did the “PBM E-score” value turn out when CTTTACAC was run?
Answer: 0.022

Question: For GTAGGAGA, which “PBM E-score” value is on record?
Answer: -0.0599

Question: AGCAAGAC was tested. Which “PBM E-score” value did it give?
Answer: -0.0712

Question: With GCGGATTA as the sequence, how does the “PBM E-score” value read?
Answer: 0.261

Question: CAACTCCG was tested. Which “PBM E-score” value did it give?
Answer: 0.486

Question: Which “PBM E-score” value does the source give for ATCGGACC here?
Answer: 0.412

Question: For ATCCCGTA, which “PBM E-score” value is on record?
Answer: 0.158

Question: With GAGTCGAC as the sequence, how does the “PBM E-score” value read?
Answer: 0.00525

Question: GACGGATA was tested. Which “PBM E-score” value did it give?
Answer: 0.249

Question: Which “PBM E-score” value does the source give for CAGAATAG here?
Answer: -0.179

Question: With AGGGGATG as the sequence, how does the “PBM E-score” value read?
Answer: -0.112

Question: GACAGGTA was tested. Which “PBM E-score” value did it give?
Answer: -0.0451

Question: Which “PBM E-score” value does the source give for AAGCAATT here?
Answer: -0.0901

Question: Which “PBM E-score” value does the source give for CAAGTTAC here?
Answer: 0.0544

Question: Which “PBM E-score” value does the source give for AAGCCCGG here?
Answer: 0.416

Question: With GGAGCAGA as the sequence, how does the “PBM E-score” value read?
Answer: 0.109

Question: With CGTCGGAG as the sequence, how does the “PBM E-score” value read?
Answer: 0.441

Question: For AACTCCAA, which “PBM E-score” value is on record?
Answer: -0.00212

Question: For GAGTGACA, which “PBM E-score” value is on record?
Answer: -0.00079

Question: With CATAGGAG as the sequence, how does the “PBM E-score” value read?
Answer: -0.136

Question: CGCCTCGC was tested. Which “PBM E-score” value did it give?
Answer: 0.0203

Question: For CCCCGACC, which “PBM E-score” value is on record?
Answer: 0.28

Question: For CGCCGGCA, which “PBM E-score” value is on record?
Answer: 0.39

Question: For AATCCCGA, which “PBM E-score” value is on record?
Answer: 0.42

Question: Which “PBM E-score” value does the source give for AATCCCCC here?
Answer: 0.0792

Question: For ACTACGCT, which “PBM E-score” value is on record?
Answer: -0.0389

Question: For GGGGAATA, which “PBM E-score” value is on record?
Answer: 0.141

Question: Which “PBM E-score” value does the source give for CTCCGGGC here?
Answer: 0.448

Question: How did the “PBM E-score” value turn out when ACATTGGT was run?
Answer: -0.1

Question: With CGGAGTCC as the sequence, how does the “PBM E-score” value read?
Answer: 0.464

Question: Which “PBM E-score” value does the source give for AACGGAGT here?
Answer: 0.448

Question: CCAATGTC was tested. Which “PBM E-score” value did it give?
Answer: -0.156

Question: Which “PBM E-score” value does the source give for GTTCGGCA here?
Answer: 0.134

Question: Which “PBM E-score” value does the source give for GGGAACTA here?
Answer: 0.11

Question: TGTGGAAA was tested. Which “PBM E-score” value did it give?
Answer: -0.0101

Question: For CCCTCCTA, which “PBM E-score” value is on record?
Answer: -0.107

Question: How did the “PBM E-score” value turn out when ATCCGGCC was run?
Answer: 0.399

Question: Which “PBM E-score” value does the source give for GCCACCAA here?
Answer: -0.0527

Question: CCTATCCG was tested. Which “PBM E-score” value did it give?
Answer: 0.114

Question: With CAATGGGC as the sequence, how does the “PBM E-score” value read?
Answer: -0.106

Question: With GGCGGAAC as the sequence, how does the “PBM E-score” value read?
Answer: 0.349

Question: With ACCGGAAA as the sequence, how does the “PBM E-score” value read?
Answer: 0.369

Question: Which “PBM E-score” value does the source give for CGCCGAAC here?
Answer: 0.315

Question: Which “PBM E-score” value does the source give for CTGGAGAC here?
Answer: -0.222

Question: With AGGAGTTC as the sequence, how does the “PBM E-score” value read?
Answer: 0.109

Question: ACTGAGGC was tested. Which “PBM E-score” value did it give?
Answer: 0.105

Question: For GTATGGGA, which “PBM E-score” value is on record?
Answer: -0.174

Question: How did the “PBM E-score” value turn out when CACCTAAG was run?
Answer: -0.134

Question: With AGGCCGAC as the sequence, how does the “PBM E-score” value read?
Answer: 0.324

Question: TATCCGCA was tested. Which “PBM E-score” value did it give?
Answer: 0.271

Question: For ACCCACAA, which “PBM E-score” value is on record?
Answer: 0.00936

Question: With GTTTCGCA as the sequence, how does the “PBM E-score” value read?
Answer: -0.0936

Question: Which “PBM E-score” value does the source give for AGGATTTC here?
Answer: 0.0497

Question: With CGCAATTC as the sequence, how does the “PBM E-score” value read?
Answer: 0.201

Question: How did the “PBM E-score” value turn out when CCACCGGC was run?
Answer: 0.295

Question: How did the “PBM E-score” value turn out when ACCAGATA was run?
Answer: -0.0605

Question: How did the “PBM E-score” value turn out when GCGTCGGA was run?
Answer: 0.438

Question: CACGGACC was tested. Which “PBM E-score” value did it give?
Answer: 0.282

Question: Which “PBM E-score” value does the source give for AGACTCCG here?
Answer: 0.418

Question: Which “PBM E-score” value does the source give for ATCGGGGC here?
Answer: 0.296

Question: Which “PBM E-score” value does the source give for CACCCCAA here?
Answer: -0.0388

Question: With CTCGGAGA as the sequence, how does the “PBM E-score” value read?
Answer: 0.449

Question: How did the “PBM E-score” value turn out when GCGGGACC was run?
Answer: 0.216

Question: For CCACTTCC, which “PBM E-score” value is on record?
Answer: 0.0941

Question: For ACTCGGCG, which “PBM E-score” value is on record?
Answer: 0.256

Question: GGGGATTA was tested. Which “PBM E-score” value did it give?
Answer: 0.175

Question: Which “PBM E-score” value does the source give for GAGCACGC here?
Answer: -0.106

Question: With AATGCTTC as the sequence, how does the “PBM E-score” value read?
Answer: 0.0555

Question: Which “PBM E-score” value does the source give for AGATCCGG here?
Answer: 0.41

Question: GCGATGCC was tested. Which “PBM E-score” value did it give?
Answer: 0.0401

Question: How did the “PBM E-score” value turn out when ACTATTGC was run?
Answer: 0.0531
